Data taken from the supplement of paper PMC11417369.
The full ranking holds about 25,000 sequences; the median of “ln(normalized median fluorescence intensity)” is about 9.7, and the highest 2% start at about 11. The full list was thinned out, with the highest values kept by preference.

Each sequence was assayed on PfAP2-HC AP2 domain (GST-tagged) (assay: gcPBM binding intensity (ln(normalized median fluorescence intensity)); higher = stronger DNA binding).
In short: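 The highest Masliner-normalised natural-log median intensity across replicate spots of either probe orientation is reported as binding intensity. GST-tagged P. falciparum DNA-binding domains expressed in E. coli were applied for 1 h to an Agilent 4 × 180k array of primer-extended double-stranded 36-bp intergenic genomic probes plus negative controls, and bound protein was detected with Alexa488 anti-GST antibody and scanned at 488 nm.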

Sequence	gcPBM binding intensity (ln)
AAAAAACACAGACATACACACAAAAAGGTTATAAAT [CACACA_site4222]	10.2
TTTTAATTAGTACAAACACACATATACACCCAAAAA [CACACA_site5422]	10
TTTTAAAAATCTATATGTACACAATACGTCTATAAA [XGTACX_site5787]	9.54
CTTTCGGTTGGAGAGGTGCGCTTCTCCTTTATAATA	9.61
ATGTTACTCAGACACACACACATAAAAAAACAAAAA [CACACA_site3249]	10.4
TTTTCTTTTTTGAACTGTACGCGTAAATTTAAAAAG [XGTACX_site882]	9.36
CAGATAGACTTATATGCATGCATTCACCTGCCAACA [TGCATGCA_site158]	9.66
GGCAACATTTGAAACACACACACATACAAACAAACA [CACACA_site3307]	10.3
AATACATACAGACACACACACACATATATATATATA [CACACA_site3558]	11.5
AATATAAAAATGCACACACACAAAAAAAAAAAAAAA [CACACA_site6546]	10.9
AAAAAAAACAGACACACACACACATATACATACATA [CACACA_site2665]	11.5
TCATATATTCAAAAATTTAAAGTTAATAAAACTTGA [CACACA_negctrl_site1546]	9.06
AAAAAAAAAAAAAAAACACACATAAAAATATAATAA [CACACA_site3855]	9.9
ATATATACAAGTATTTTTTTTTCAAACATTATTTTT [CACACA_negctrl_site1808]	9.68
AATTCAAATATAAATACACACACATAGCTACAAAAT [CACACA_site9386]	10.3
ATTTGGCATAAACACACACACACACCCACCCACATA [CACACA_site8096]	10.9
AAAAAAAAAAAACATACACACAAATATATACATACA [CACACA_site4011]	10.2
ATAAAAATGGTGTTAACACACACATATATATATATA [CACACA_site8089]	9.83
TTATAAATAAAAAATACACACATATATATATATATA [CACACA_site207]	9.57
CGCACCCACAGACACACACACACATATATATATATA [CACACA_site2202]	11.4
CTTATATAATTCGATAGTACATATTTTTATATATAT [XGTACX_site4045]	9.68
TAAGAAATAAATAGTACACACATAGACACAGACACA [CACACA_site4934]	10.6

Sequence	gcPBM binding intensity (ln)
TATATTCTTTTAAACAGTACACACACACATATATAT [XGTACX_site1701]	11.1
CACCCATAAATATACACACGCACAACACAAAATAAA [CACACA_site2903]	10.7
CATACATACAGACACACACACATATTTATATTTATA [CACACA_site6172]	11.3
CACACGCACGAACACACACACACACGCATATAAATA [CACACA_site6302]	10.9
TTTCTAAGAAAAAAAAAAAAAAAAAAAAAGATACAA [GTGCAC_negctrl_site525]	9.24
AATATAAATTTATATTGTACATATTTTATTATATGT [XGTACX_site905]	9.67
AAAAGAAAATAAGAAACACACAAAAATATATAAAAA [CACACA_site3697]	9.99
AAAATATATATTAACACACACACAAAAAAAAAAAAA [CACACA_site1325]	11.2
CTCCTTTCAAAAAAATGTACATGTTTACATTTCAAG [XGTACX_site7342]	9.55
AAAAAAAAAAGACACACACACATAGACCTCCAATAG [CACACA_site7646]	10.5
TATTACATACCTTATTGTACAAATTATATATTAAAG [XGTACX_site7334]	9.54
AAACAATTTAGACATACACACAAAAATAATATTATA [CACACA_site384]	10.3
CACGCATACAGACACACACACACACCCATATATATA [CACACA_site636]	10.6
AGAAAAAAACAACATGCACACGCACCCACAAAAAAA [CACACA_site7908]	10.4
CATACATACATACATACACACATACATATGTATTTA [CACACA_site5384]	9.99
TATATATATTTATACACACACATATATTTATATATT [CACACA_site484]	9.97
TTCCACATTTTACAGACACACACAATTTATATTACG [CACACA_site8572]	10.1
TCCCAATTTATTATGTGTACTTATTATATACATATA [XGTACX_site4033]	9.72
TATCCATATTTGTTCACACACACACCCATTTATATA [CACACA_site3571]	11
AATACAATTTATAACACACACACAAGAATACCTATA [CACACA_site6705]	11.1
AAACAACATGGACACGCACACACAAAAAAAGCATGC [CACACA_site73]	10.7
AAATGTAAATTTATCCGTACATATATATATTTATAT [XGTACX_site7024]	9.73

Sequence	gcPBM binding intensity (ln)
ATTAAATACATTAACACACACACAAATATGTACATA [CACACA_site7372]	11
TTATTTTACTTTTATGCAACTAAAAATATTGCTATA [XGTACX_negctrl_site277]	9.6
ATTTTTTTTATTTTTTCAATATATATATATATATAT [CACACA_negctrl_site1444]	9.74
TATATATATATATATTGTACTATATAGTATCTTTTT [XGTACX_site1646]	9.78
ATATTAAACAGACACACACACATATATTTATTTATA [CACACA_site7564]	10.4
AAAGGATACAGACACACACACACATATATATATATA [CACACA_site906]	10.8
AAAAAACAGACATACACACACACACGGATATTTATA [CACACA_site7570]	11.4
CAAACACCCAAACACACACACACATACATACATACA [CACACA_site8044]	10.7
CAAAAAAAATTATACACACACACACCGATATATATA [CACACA_site4719]	11.1
TATATATATAAATACACACACACACCGATATATATA [CACACA_site5408]	10.5
TTTTAATTAAGACACACACACACATATAAATATGTA [CACACA_site7144]	11
CACAAGAAAATTCACACACACACATATATATATATA [CACACA_site3880]	10.9
AATATTCATATGCAGGTGCATTAATTTTTATTAATT	9.65
CAATATAAAAAACACACACACAAACATATATTTATA [CACACA_site3703]	10.5
AAAAAAAAAAAACACACACACACATTCAATATAAAA [CACACA_site40]	10.4
ATATAACAGAAACACACACACATATATATATATTAT [CACACA_site4140]	11.3
AATATTTTGAACAACAGTACTCTTTCTTTCTTTCTT [XGTACX_site7212]	9.51
GGTACATACAAACACACACACAAAAAAAAAAAAATA [CACACA_site1577]	10.3
AAAATATATTAAGGCACACACATACATATTTATATA [CACACA_site7707]	10.2
AAAATAATGTATATAGTGCAAATGAAAACGAAAAAA [GTGCAC_site9455]	10.1
